Laboratory results taken from the supplement of paper PMC10849652.
Targets with a hit are over-represented here; the source holds about 8,800 in all. About 0.5% of all pairs of compound and target were hits. Values without a mark were called inactive.

Assays:
Experiment in all cases: log2 fold change, soluble protein after heating vs DMSO (PISA); higher = thermal stabilisation; K562 lysate, 10 uM; active = over 0.2 and 3.5 SD of the protein, either way, in both replicates (recomputed)
vemurafenib = compound: CCCS(=O)(=O)Nc1ccc(F)c(C(=O)c2c[nH]c3ncc(-c4ccc(Cl)cc4)cc23)c1F [vemurafenib]
Procedure, shortened: (§1)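 A 30 min treatment with 10 μM compound was applied to crude K562 extract at 1 mg/mL protein in PBS pH 7.4 with 1 mM MgCl2. Heating for 3 min spanned 48°C-58°C, after which aliquots were pooled, adjusted to 0.5% NP-40 at 4°C and spun at 21,000xg for 90 min. TMTpro 16plex LC-MS/MS of the supernatant, with channel sums equalised, gave values recorded as log-two fold change in thermal stability against solvent controls, from duplicates.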

[1] = compound: CC[C@@H]1C(=O)N(C)c2cnc(Nc3ccc(C(=O)NC4CCN(C)CC4)cc3OC)nc2N1C1CCCC1
Procedure, shortened: as §1

[2] = compound: CCn1cc(-c2ccnc3[nH]c(-c4cccc(CN(C)C)c4)cc23)c(-c2ccc(NC(=O)N(C)C)cc2)n1
Procedure, shortened: as §1

[3] = compound: CN1CCC(CNc2ccc3ncc(-c4cccc(OC(F)(F)F)c4)n3n2)CC1
Procedure, shortened: as §1

alvocidib = compound: CN1CC[C@H](c2c(O)cc(O)c3c(=O)cc(-c4ccccc4Cl)oc23)[C@H](O)C1 [alvocidib]
Procedure, shortened: as §1

defactinib = compound: CNC(=O)c1ccc(Nc2ncc(C(F)(F)F)c(NCc3nccnc3N(C)S(C)(=O)=O)n2)cc1 [defactinib]
Procedure, shortened: as §1

encorafenib = compound: COC(=O)N[C@@H](C)CNc1nccc(-c2cn(C(C)C)nc2-c2cc(Cl)cc(NS(C)(=O)=O)c2F)n1 [encorafenib]
Procedure, shortened: as §1

[4] = compound: COC(=O)[C@H](CCSC)NC(=O)C1=C(C=C(C=C1)NC[C@H](CS)N)C2=CC=CC=C2
Procedure, shortened: as §1

barasertib = compound: CCN(CCCOc1ccc2c(Nc3cc(CC(=O)Nc4cccc(F)c4)[nH]n3)ncnc2c1)CCOP(=O)(O)O [barasertib]
Procedure, shortened: as §1

sotrastaurin = compound: CN1CCN(c2nc(C3=C(c4c[nH]c5ccccc45)C(=O)NC3=O)c3ccccc3n2)CC1 [sotrastaurin]
Procedure, shortened: as §1

[5] = compound: CCCS(=O)(=O)Nc1ccc(F)c(C(=O)c2c[nH]c3ncc(Cl)cc23)c1F
Procedure, shortened: as §1

volasertib = compound: CC[C@@H]1C(=O)N(C)c2cnc(Nc3ccc(C(=O)N[C@H]4CC[C@H](N5CCN(CC6CC6)CC5)CC4)cc3OC)nc2N1C(C)C [volasertib]
Procedure, shortened: as §1

[6] = compound: CCn1c(C(=O)N(C2CC2)C2CC2)cc2c3c(ncn3C)c(Nc3cc(C)n(C)n3)nc21
Procedure, shortened: as §1

Tubastatin A = compound: CN1CCc2c(c3ccccc3n2Cc2ccc(C(=O)NO)cc2)C1 [Tubastatin A]
Procedure, shortened: as §1

[7] = compound: CNC(=O)C1=CC=CC=C1NC2=NC(=NC=C2Cl)NC3=C(C=C(C=C3)N4CCOCC4)OC
Procedure, shortened: as §1

[8] = compound: COc1cc2nc(-c3cc(F)ccc3O)nc(N[C@@H]3CNC[C@H]3C(C)(C)O)c2cc1OC
Procedure, shortened: as §1

saracatinib = compound: CN1CCN(CCOc2cc(OC3CCOCC3)c3c(Nc4c(Cl)ccc5c4OCO5)ncnc3c2)CC1 [saracatinib]
Procedure, shortened: as §1

[9] = compound: CNc1nc(-c2ccc3c(N)n[nH]c3c2)cc(N2C[C@@H](C(=O)NC3CCCCC3)CC[C@H]2C)n1
Procedure, shortened: as §1

alisertib = compound: COc1cc(Nc2ncc3c(n2)-c2ccc(Cl)cc2C(c2c(F)cccc2OC)=NC3)ccc1C(=O)O [alisertib]
Procedure, shortened: as §1

gefitinib = compound: COc1cc2ncnc(Nc3ccc(F)c(Cl)c3)c2cc1OCCCN1CCOCC1 [gefitinib]
Procedure, shortened: as §1

Chain of UniProt P30622 (P30622 whole entry, looked up): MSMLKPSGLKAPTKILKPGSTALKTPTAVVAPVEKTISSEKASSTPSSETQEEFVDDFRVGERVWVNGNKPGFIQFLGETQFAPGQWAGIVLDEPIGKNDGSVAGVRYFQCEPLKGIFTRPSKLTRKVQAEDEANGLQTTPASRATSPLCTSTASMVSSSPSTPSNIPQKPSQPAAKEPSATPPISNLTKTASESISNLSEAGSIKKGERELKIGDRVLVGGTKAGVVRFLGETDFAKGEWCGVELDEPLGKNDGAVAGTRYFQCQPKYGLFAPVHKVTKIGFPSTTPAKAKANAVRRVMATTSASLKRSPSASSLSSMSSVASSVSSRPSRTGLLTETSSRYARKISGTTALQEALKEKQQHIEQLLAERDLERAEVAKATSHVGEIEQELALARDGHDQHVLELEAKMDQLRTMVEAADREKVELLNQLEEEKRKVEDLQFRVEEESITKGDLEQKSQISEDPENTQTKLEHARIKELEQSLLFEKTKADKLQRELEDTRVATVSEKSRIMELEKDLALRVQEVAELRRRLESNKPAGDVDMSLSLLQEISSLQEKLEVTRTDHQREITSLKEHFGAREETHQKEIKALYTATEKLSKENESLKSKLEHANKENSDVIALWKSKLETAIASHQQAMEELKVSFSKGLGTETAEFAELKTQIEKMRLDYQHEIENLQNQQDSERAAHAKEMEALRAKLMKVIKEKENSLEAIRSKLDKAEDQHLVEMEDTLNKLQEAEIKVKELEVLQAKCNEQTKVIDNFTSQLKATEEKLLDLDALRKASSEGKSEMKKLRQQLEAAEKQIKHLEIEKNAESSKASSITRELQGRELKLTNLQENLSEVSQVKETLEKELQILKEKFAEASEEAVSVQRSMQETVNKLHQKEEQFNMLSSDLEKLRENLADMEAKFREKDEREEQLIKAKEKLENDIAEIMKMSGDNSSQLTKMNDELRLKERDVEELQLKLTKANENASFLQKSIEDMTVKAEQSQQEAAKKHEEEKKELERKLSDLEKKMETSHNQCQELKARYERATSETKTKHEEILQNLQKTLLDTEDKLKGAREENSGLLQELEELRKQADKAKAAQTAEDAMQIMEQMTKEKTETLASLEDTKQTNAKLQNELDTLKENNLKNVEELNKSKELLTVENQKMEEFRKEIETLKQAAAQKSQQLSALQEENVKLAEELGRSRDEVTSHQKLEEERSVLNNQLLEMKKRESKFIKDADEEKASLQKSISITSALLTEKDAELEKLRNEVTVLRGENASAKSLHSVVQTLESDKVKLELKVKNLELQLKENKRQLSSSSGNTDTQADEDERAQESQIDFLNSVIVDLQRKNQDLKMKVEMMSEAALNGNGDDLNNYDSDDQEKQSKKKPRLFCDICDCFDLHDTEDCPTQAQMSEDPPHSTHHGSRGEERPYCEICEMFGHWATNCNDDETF
Chain of UniProt P57737 (P57737 whole entry, looked up): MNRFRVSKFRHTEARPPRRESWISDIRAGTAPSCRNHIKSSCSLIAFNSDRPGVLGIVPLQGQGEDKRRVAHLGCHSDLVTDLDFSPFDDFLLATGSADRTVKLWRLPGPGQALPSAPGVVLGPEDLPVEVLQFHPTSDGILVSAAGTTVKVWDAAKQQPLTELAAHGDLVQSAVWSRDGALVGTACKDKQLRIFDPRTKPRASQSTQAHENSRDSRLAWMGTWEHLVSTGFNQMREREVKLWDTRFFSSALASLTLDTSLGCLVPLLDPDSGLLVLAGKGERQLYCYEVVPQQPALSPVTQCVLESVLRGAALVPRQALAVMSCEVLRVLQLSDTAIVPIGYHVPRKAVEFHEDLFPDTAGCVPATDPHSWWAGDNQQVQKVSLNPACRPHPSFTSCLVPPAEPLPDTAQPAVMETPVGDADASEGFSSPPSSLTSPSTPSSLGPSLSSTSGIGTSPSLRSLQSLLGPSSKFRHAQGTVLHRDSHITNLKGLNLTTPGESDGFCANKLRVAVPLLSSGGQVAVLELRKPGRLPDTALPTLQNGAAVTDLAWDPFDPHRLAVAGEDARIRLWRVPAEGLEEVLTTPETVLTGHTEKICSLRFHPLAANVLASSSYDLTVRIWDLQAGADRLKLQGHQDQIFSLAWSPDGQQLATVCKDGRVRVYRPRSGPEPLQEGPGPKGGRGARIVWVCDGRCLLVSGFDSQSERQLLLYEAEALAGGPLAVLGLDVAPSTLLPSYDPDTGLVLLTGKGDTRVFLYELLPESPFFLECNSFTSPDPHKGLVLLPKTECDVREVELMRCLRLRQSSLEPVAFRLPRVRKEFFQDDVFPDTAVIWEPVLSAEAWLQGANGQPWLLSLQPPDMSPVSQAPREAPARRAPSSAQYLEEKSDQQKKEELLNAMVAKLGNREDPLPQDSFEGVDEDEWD
Chain of UniProt G9CGD6 (G9CGD6 whole entry, looked up): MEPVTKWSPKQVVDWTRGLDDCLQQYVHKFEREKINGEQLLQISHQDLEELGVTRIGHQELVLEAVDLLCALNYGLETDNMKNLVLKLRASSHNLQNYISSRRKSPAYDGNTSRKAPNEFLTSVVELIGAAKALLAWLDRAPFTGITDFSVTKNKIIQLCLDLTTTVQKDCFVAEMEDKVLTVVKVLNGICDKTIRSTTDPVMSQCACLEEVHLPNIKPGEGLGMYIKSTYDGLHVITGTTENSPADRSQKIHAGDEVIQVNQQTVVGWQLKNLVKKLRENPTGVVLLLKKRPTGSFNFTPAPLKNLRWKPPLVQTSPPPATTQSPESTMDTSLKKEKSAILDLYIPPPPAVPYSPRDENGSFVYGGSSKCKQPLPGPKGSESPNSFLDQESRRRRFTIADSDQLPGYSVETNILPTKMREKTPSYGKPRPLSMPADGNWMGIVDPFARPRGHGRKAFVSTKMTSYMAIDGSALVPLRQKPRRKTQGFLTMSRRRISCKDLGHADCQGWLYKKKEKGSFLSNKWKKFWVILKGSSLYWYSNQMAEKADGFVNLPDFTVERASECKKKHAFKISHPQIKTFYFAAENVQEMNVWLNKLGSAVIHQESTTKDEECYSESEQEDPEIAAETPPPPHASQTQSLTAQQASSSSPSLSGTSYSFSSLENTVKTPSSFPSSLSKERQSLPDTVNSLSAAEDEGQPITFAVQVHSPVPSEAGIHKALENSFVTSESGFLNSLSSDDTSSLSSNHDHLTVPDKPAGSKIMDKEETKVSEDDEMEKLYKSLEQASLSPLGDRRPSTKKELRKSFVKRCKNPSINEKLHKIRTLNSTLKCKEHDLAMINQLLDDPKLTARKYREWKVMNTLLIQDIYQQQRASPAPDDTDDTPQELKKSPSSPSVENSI
Chain of UniProt Q8WXC6 (Q8WXC6 whole entry, looked up): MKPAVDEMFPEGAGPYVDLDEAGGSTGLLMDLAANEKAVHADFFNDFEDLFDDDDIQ
Chain of UniProt Q9BSY9 (Q9BSY9 whole entry, looked up): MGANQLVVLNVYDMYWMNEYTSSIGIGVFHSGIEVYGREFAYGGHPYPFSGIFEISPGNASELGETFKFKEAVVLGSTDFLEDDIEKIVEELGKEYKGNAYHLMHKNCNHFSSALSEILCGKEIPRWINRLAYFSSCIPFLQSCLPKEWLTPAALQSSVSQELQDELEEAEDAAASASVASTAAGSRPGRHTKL
Chain of UniProt Q16527 (Q16527 whole entry, looked up): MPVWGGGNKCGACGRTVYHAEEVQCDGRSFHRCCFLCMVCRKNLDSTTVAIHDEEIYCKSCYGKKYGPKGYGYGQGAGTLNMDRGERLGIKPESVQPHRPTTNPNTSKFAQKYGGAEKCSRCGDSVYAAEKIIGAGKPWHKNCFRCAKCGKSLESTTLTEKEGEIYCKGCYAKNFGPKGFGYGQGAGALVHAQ
Chain of UniProt Q96SQ9 (Q96SQ9 whole entry, looked up): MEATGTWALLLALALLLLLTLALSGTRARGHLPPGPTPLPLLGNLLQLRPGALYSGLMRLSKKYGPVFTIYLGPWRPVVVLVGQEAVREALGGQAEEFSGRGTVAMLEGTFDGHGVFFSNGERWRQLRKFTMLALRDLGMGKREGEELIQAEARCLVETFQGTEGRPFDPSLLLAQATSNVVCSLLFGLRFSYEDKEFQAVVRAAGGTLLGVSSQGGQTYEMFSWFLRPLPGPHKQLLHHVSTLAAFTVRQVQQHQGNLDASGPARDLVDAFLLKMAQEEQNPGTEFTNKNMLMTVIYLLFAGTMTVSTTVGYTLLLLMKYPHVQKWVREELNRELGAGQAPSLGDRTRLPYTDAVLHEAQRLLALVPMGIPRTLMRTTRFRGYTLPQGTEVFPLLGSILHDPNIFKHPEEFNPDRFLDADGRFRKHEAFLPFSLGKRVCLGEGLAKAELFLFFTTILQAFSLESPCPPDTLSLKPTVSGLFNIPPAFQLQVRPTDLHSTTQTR

Row | Target | log2 fold change (vemurafenib) | log2 fold change [1] | log2 fold change [2] | log2 fold change [3] | log2 fold change (alvocidib) | log2 fold change (defactinib) | log2 fold change (encorafenib) | log2 fold change [4] | log2 fold change (barasertib) | log2 fold change (sotrastaurin) | log2 fold change [5] | log2 fold change (volasertib) | log2 fold change [6] | log2 fold change (Tubastatin A) | log2 fold change [7] | log2 fold change [8] | log2 fold change (saracatinib) | log2 fold change [9] | log2 fold change (alisertib) | log2 fold change (gefitinib)
1 | DESI2 (UniProt Q9BSY9) | 0.064 | 0.089 | 0.116 | -0.113 | -0.07 | 0.016 | -0.057 | -0.014 |  |  |  |  |  |  |  |  |  |  |  | 
2 | CSRP2 (UniProt Q16527) |  | 0.052 | 0.09 | 0.126 | -0.028 |  | -0.046 | -0.056 | 0.078 | -0.351 (active) |  |  |  |  |  |  |  |  |  | 
3 | COPS9 (UniProt Q8WXC6) |  |  |  |  |  |  |  |  |  |  | -0.075 | 0.062 | -0.197 | -0.272 | 0.087 | 0.163 |  |  |  | 
4 | CORO7 (UniProt P57737) | -0.143 | 0.089 | 0.321 | 0.165 | 0.001 | 0.191 | -0.081 | 0.061 |  | 0.137 |  |  | -0.025 | 0.011 | -0.092 |  | 0.166 | -0.05 | 0.259 | -0.062
5 | CLIP1 isoform 2 (UniProt P30622) |  | 0.073 | -0.488 | 0.02 | 0.029 |  | -0.012 | -0.015 | -0.083 | -0.026 | 0.112 | 0.055 | -0.04 | 0.117 | -0.085 | -0.017 | 0.028 | 0.088 | -0.033 | -0.005
6 | CYP2S1 isoform 2 (UniProt Q96SQ9) | 0.062 | 0.119 |  |  |  | -0.022 | 0.024 | 0 |  | 0.081 | 0.136 | 0.038 | 0.063 | 0.027 | -0.085 | -0.219 | 0.017 | -0.151 |  | 
7 | CNK3/IPCEF1 isoform 2 (UniProt G9CGD6) | -0.062 | 0.056 | -1.81 (active) | 0.506 | -0.483 | -0.082 | 0.041 | -0.062 |  |  |  |  | 0.078 | -0.048 | -0.012 |  | 0.053 | -0.007 |  | 
8 | CLIP1, A0A3B3ITA2 | -0.026 |  | -0.515 | 0.634 (active) | -0.036 | -0.077 |  |  |  | -0.021 |  |  | -0.015 | 0.152 |  |  |  |  |  | 
9 | CSNK2A1, A0A2R8Y4D6 |  |  |  |  |  |  |  |  |  |  | 0.107 | -0.325 |  |  |  | 0.06 |  |  |  | 
